Test systems include NCI-H23 lung; NCI-H226 lung; NCI-H322M lung; HOP-62 NSCLC; NCI-H460 lung; HOP-92 NSCLC; NCI-H522 lung; A549/ATCC NSCLC; 786-0 renal; COLO 205 colon.
Holding throughout (assay): NCI-60 one-dose screen, 48 h (100 = growth as untreated, 0 = no growth, -100 = all killed)
Holding throughout (conditions): 10 µM unless noted

Values joined by “and” are separate entries in the source; they are usually repeats but may differ in a detail not shown here. Equal values may be shown once. About 83,000 compounds went through this panel and 20% of them were active in at least one assay; those are over-represented in the sample as a whole.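 Single-dose data. Exposure time 48 hours. Values below 10 considered active.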 A number with no mark means an inactive call. Active and inactive are the calls of the source.

As for `O=C([C@H]1C[C@H]1c1ccc(S(F)(F)(F)(F)F)cc1)N1CCN(c2cc(Cl)ccc2C(F)(F)F)CC1`, the growth is 91.2% with NCI-H23 lung; 75.7% in the assay on NCI-H226 lung; 90.1% in the assay with NCI-H322M lung; 102% with HOP-62 NSCLC; 95.6% in the assay with NCI-H460 lung; 88.3% with HOP-92 NSCLC. Moreover, the growth with NCI-H522 lung was 70.7%; in the assay with A549/ATCC NSCLC it was 81.5%; with 786-0 renal, 89.3%; in the assay with COLO 205 colon, 101%.
For the compound `COc1ccccc1/C=C1\COc2ccc(O)c(O)c2C1=O`, the growth was 40.8% with NCI-H23 lung; 76% in the assay with NCI-H226 lung; 46.2% in the assay with NCI-H322M lung; 17.3% with HOP-62 NSCLC; 24.6% with NCI-H460 lung; 29.6% in the assay with HOP-92 NSCLC. Further, the growth was -42.3% (active) in the assay on NCI-H522 lung, 50.6% in the assay on A549/ATCC NSCLC, 2.1% (active) with 786-0 renal and 77.9% in the assay with COLO 205 colon.
`CCCO/N=C/c1ccccn1`: the growth in the assay with NCI-H23 lung is 105% and 96.6%; with NCI-H226 lung it was 99.2% and 100%; in the assay with NCI-H322M lung, 112%; with HOP-62 NSCLC, 104% and 88.2%; in the assay with NCI-H460 lung it was 105% and 109%; with HOP-92 NSCLC, 105%. Moreover, the growth is 94.8% and 87.3% in the assay on NCI-H522 lung; 97.5% and 104% in the assay with A549/ATCC NSCLC; 107% and 101% in the assay on 786-0 renal; 112% and 108% in the assay with COLO 205 colon.
Take `O=C(N=Nc1c(O)[nH]c2ccccc12)Nc1ccccc1Cl`: the growth in the assay on NCI-H23 lung is 80.1%; in the assay with NCI-H226 lung, 87.1%; in the assay with NCI-H322M lung, 73.5%; in the assay with HOP-62 NSCLC, 104%; in the assay with NCI-H460 lung, 92.1%; in the assay on HOP-92 NSCLC, 90.3%. Further, the growth with NCI-H522 lung was 78.6%; in the assay on A549/ATCC NSCLC, 107%; in the assay on 786-0 renal it was 96.9%; in the assay with COLO 205 colon it was 105%.
Regarding `O=C(NCc1cccnc1)/C(=C\c1ccc(Br)cc1)S(=O)(=O)c1ccccc1`, the growth in the assay on NCI-H23 lung was -43.7% (active); in the assay on NCI-H226 lung, 7.52% (active); in the assay with NCI-H322M lung, 1.87% (active); in the assay with HOP-62 NSCLC, -34.1% (active); in the assay on NCI-H460 lung it was -30.5% (active); in the assay on HOP-92 NSCLC it was -2.35% (active). Moreover, the growth is -71.2% (active) with NCI-H522 lung, -3.53% (active) in the assay with A549/ATCC NSCLC, -67.7% (active) with 786-0 renal and -84.2% (active) in the assay with COLO 205 colon.
As to `CC1(C)C(N)=Nc2cc(OCCCCN3Cc4ccccc4C3)c(OCC3CC3)cc21`, the growth in the assay on NCI-H23 lung was 80.3%; in the assay with NCI-H226 lung, 79.6%; in the assay on NCI-H322M lung, 79.9%; with HOP-62 NSCLC it was 85.6%; in the assay on NCI-H460 lung, 75.2%; in the assay on HOP-92 NSCLC, 103%. Also, the growth with NCI-H522 lung was 64.2%; in the assay on A549/ATCC NSCLC, 79.5%; in the assay with 786-0 renal it was 64.8%; with COLO 205 colon it was -62.7% (active).
As to `[2H]C([2H])([2H])Oc1cccc(/C=C/C(=O)/C=C(/C=C/c2cccc(OC([2H])([2H])[2H])c2OC([2H])([2H])[2H])OB(F)F)c1OC([2H])([2H])[2H]`, the growth in the assay with NCI-H23 lung is 69.9%; with NCI-H226 lung it was 95.4%; in the assay on NCI-H322M lung it was 106%; with HOP-62 NSCLC, 99.5%; with NCI-H460 lung, 96.9%; in the assay with HOP-92 NSCLC, 102%. Moreover, the growth is 56.9% in the assay with NCI-H522 lung, 93.4% with A549/ATCC NSCLC, 85.2% in the assay with 786-0 renal and 55.2% with COLO 205 colon.
Take `Cc1ccc(NC(=O)N/C(N)=N/c2nc(=O)c3ccccc3s2)cc1`: the growth was 94.1% in the assay with NCI-H23 lung; 91.3% in the assay with NCI-H226 lung; 93.9% with NCI-H322M lung; 91.7% in the assay with HOP-62 NSCLC; 88.8% in the assay with NCI-H460 lung; 86.4% in the assay with HOP-92 NSCLC. Also, the growth was 95.3% in the assay with NCI-H522 lung, 103% with A549/ATCC NSCLC, 98.6% in the assay on 786-0 renal and 103% in the assay on COLO 205 colon.
Regarding `O=S(=O)(Nc1ccc(F)cc1)c1ccc(-c2cnc(C3CC3)o2)cc1`, the growth is 42% with NCI-H23 lung; 63.9% with NCI-H226 lung; 52.8% in the assay with NCI-H322M lung; 34.7% in the assay with HOP-62 NSCLC; 15.8% with NCI-H460 lung; 50.5% in the assay with HOP-92 NSCLC. The growth in the assay on NCI-H522 lung is 0.0519% (active); with A549/ATCC NSCLC it was 37.8%; with 786-0 renal it was 38.5%; in the assay with COLO 205 colon, 20.2%.
Regarding `CC/C=C\C/C=C\C[C@H](O)C/C=C1/C(=O)C=C[C@@H]1C/C=C\CCCC(=O)OC`, the growth in the assay on NCI-H23 lung is -19.9% (active); with NCI-H226 lung, -48.3% (active); with NCI-H322M lung it was 10.6%; in the assay with HOP-62 NSCLC it was -30.3% (active); with NCI-H460 lung, -40% (active); in the assay on HOP-92 NSCLC it was -23% (active). Further, the growth with NCI-H522 lung is -52.3% (active); with A549/ATCC NSCLC, -23.7% (active); in the assay on 786-0 renal, -60.6% (active); with COLO 205 colon, -69.4% (active).
Consider `COc1ccc(-c2nc(Cl)c3c(C)nn(-c4ccc(F)cc4)c3n2)cc1`, for which the growth with NCI-H23 lung was 97.1%; in the assay on NCI-H226 lung it was 103%; with NCI-H322M lung it was 105%; with HOP-62 NSCLC, 104%; in the assay on NCI-H460 lung it was 108%; with HOP-92 NSCLC, 101%. Also, the growth was 97.3% in the assay on NCI-H522 lung, 90.4% with A549/ATCC NSCLC, 105% in the assay with 786-0 renal and 110% with COLO 205 colon.
Take `CCCCCCNC(=O)Oc1ccc(/C(=C(/CC)Cc2ccccc2)c2ccc(OCCCN(C)C)cc2)cc1`: the growth with NCI-H23 lung was 79%; with NCI-H226 lung, 95.5%; with NCI-H322M lung, 89.3%; with HOP-62 NSCLC, 83.2%; in the assay with NCI-H460 lung, 40.2%; in the assay on HOP-92 NSCLC, 54.3%. The growth in the assay with NCI-H522 lung is 89%; in the assay with A549/ATCC NSCLC, 71.6%; in the assay with 786-0 renal, 68.8%; in the assay on COLO 205 colon, 65.6%.
For the compound `COc1ccc(-c2nn3c(-c4cc(F)c(Cl)cc4Cl)nnc3s2)cc1`, the growth in the assay on NCI-H23 lung is 54.1%; in the assay on NCI-H226 lung it was 80%; in the assay on NCI-H322M lung, 79.2%; with HOP-62 NSCLC, 30.6%; with NCI-H460 lung, 32.5%; in the assay on HOP-92 NSCLC it was 37.6%. The growth was 23.1% with NCI-H522 lung, 51.1% with A549/ATCC NSCLC, 46.2% in the assay with 786-0 renal and 62.9% in the assay on COLO 205 colon.

For the origin of these results see PubChem BioAssay (NCI).
